Sampled rows, rich in hits. Any-hit rate of the full collection: about 6.1%.
D1 agonist: agonists of human D1 dopamine receptor. P21728. HEK293 T-REx D1 cells, calcium flux, agonist mode. activation, % at 2 µM. 360,000 compounds, 1% hits; in the data active = activation above about 30%; also: 0% is about no effect
Target sequence (P21728 whole entry, looked up): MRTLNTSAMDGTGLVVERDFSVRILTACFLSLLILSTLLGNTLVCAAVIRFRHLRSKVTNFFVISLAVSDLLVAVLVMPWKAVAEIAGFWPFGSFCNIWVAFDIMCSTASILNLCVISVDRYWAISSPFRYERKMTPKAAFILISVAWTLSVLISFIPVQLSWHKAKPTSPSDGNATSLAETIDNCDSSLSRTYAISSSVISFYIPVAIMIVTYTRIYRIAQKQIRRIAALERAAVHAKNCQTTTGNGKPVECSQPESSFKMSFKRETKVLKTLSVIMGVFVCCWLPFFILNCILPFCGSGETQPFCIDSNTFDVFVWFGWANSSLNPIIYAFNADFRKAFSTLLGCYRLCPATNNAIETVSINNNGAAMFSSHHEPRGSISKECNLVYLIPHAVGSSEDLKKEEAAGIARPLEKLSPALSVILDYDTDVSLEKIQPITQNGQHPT
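Agonism was scored from calcium flux recorded over 180 s (1 read/s) after pintool compound addition, following a 10-cycle baseline. Cells were inducible force-coupled HEK293 TREx D1, plated overnight at 30 C and loaded with no-wash calcium dye.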
D3 ag: agonists of human D3 dopamine receptor. D3R DiscoveRx beta-arrestin cells, luminescence, 90 min. AID 652048. 410,000 compounds, 0.58% hits. max activation, %. P35462; in the data active = max activation above about 30%; also: 0% is about no effect
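Cells at 1500/well, incubated overnight, then treated with pinned compounds (dopamine as control) for 90 min at 37 degrees C. DiscoveRx reagent added for 30 - 60 minutes at room temperature; luminescence read.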
D1 potentiator: enhances dopamine response at the human D1 receptor. P21728. 360,000 compounds, 0.036% hits. potentiation, % at 10 µM. HEK293 TREx D1 cells, calcium flux, dopamine EC20 potentiation; in the data active = potentiation above about 30%; also: 0% is about no effect
D1 antag: antagonists of human D1 dopamine receptor | HEK293 TREx D1 cells, calcium flux, dopamine EC80; hits give low values | AID 504652 | P21728 | activity change, negative = inhibition, % at 10 µM | 360,000 compounds, 3.2% hits; in the data active = activity change below about -30%; also: % is scaled to controls: 0 for no effect and ±100 for the full control effect
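Inducible Hek293 Trex D1 cells (tetracycline, overnight, 30 C). Calcium dye 30–90 min RT. Antagonist mode: EC80 dopamine added after 180 s compound read.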
D3 antag: D3 dopamine receptor (human) antagonism | 360,000 compounds, 2.5% hits | D3R cells, DiscoveRx beta-arrestin luminescence, antagonist mode; hits give low values | P35462 | max response, negative = inhibition, %; in the data active = max response below about -50%; inconclusive = no clear call, values can overlap the other calls; also: % is scaled to controls: 0 for no effect and ±100 for the full control effect
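Cells plated overnight at 1500 cells/well, then exposed to library compounds with dopamine controls for 90 minutes at 37 degrees C. DiscoveRx reagent added for 30–60 minutes at room temperature; luminescence read, quantitative HTS format.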
The depositor's hits bear a star; u = inconclusive; x = no result given; ! = not confirmed by another sample.

SMILES	D1 agonist	D3 ag	D1 potentiator	D1 antag	D3 antag
O=C(OCC#CCSc1nnc(-c2cccc3ccccc23)o1)c1ccco1	32*!	0	5	3	-21
O=C(NCCc1ccccc1)c1ccc2c(c1)N(Cc1ccccc1Cl)C(=O)c1ccccc1S2	8	6	-5	-12	x
OCCN1CCN(CC(O)COCCOc2ccc(Br)cc2)CC1 (stereo unspecified)	7	-8	-5	-8	0
CCn1c2c(c(=O)n3ncc(C(=O)N4CCN(c5ccc(Cl)cc5)CC4)c13)CN(Cc1ccc(OC)cc1)CC2	10	-5	-3	-46*	x
CCCCNc1c(-c2ccc(OC)c(Sc3ccc(OC)cc3)c2)nc2cnccn12	x	62*	x	x	94
C[C@H](CO)N1C[C@H](C)[C@@H](CN(C)C(=O)NC2CCCCC2)Oc2c(NS(=O)(=O)c3ccc(F)cc3)cccc2C1=O	x	31*	x	x	-11
CCC(=O)c1c[nH]c(C(=O)NCc2cccnc2)c1	5	-10	17	-3	-22
Cc1ccc2[nH]c(CN3CCC(CO)(CC4CCCCO4)CC3)c(C)c2c1 (stereo unspecified)	4	-24	2	6	-61*
O=C1CCC(C(=O)OCC(=O)Nc2cc(Cl)ccc2F)=NN1	x	-5	x	x	-16
O=C(O)c1cc2cccc(S(=O)(=O)N3CCCCC3)c2cc1O	-2	30*	-2	15	9
[O-][N+](=Nc1ccccc1)c1ccccc1	x	1	x	x	x
CCOC(=O)c1ccc(NC(=S)N(CCCN2CCN(CC)CC2)Cc2cccs2)cc1	49*	-18	-7	-30	0
Cc1ccc(NC(=O)CSCc2cc(=O)c3ccccc3[nH]2)c(C)c1	-1	23	-1	14	x
N#CCCn1c2ccccc2c2nc3ccccc3nc21	1	-4	-1	-6	-52*
CNc1ncnc2sc(-c3ccccc3)cc12	1	-15	-4	-38*	10
COc1ccc2nccc(/C=C/c3ccnc4ccc(OC)cc34)c2c1	6	7	1	25	18
CN1CCC(=C2c3ccccc3CC(=O)c3sccc32)CC1	7	-21	-6	-51*!	-98*
COc1ccccc1N1CCN(C(c2ccc(N(C)C)cc2)c2nnnn2CCc2ccccc2)CC1 (stereo unspecified)	9	1	-5	2	-51*
O=P(Cc1ccccc1)(c1ccccc1)c1ccccc1	1	13	-12	-25	4
Cc1cccc(NC(=S)NC(=O)Cc2ccccc2)c1C	65*	5	-3	6	6
Cn1c(C(=O)NCCCN2CCc3ccccc3C2)cc2c(=O)n(C)c3ccccc3c21	0	-16	x	11	-70*
CCN1CCN(Cc2c(O)ccc3cc(-c4ccc(OC)cc4)c(=O)oc23)CC1	15	-1	-2	3	x
CC1CCCCN1CCCNC(=O)c1nn(C)c2c1CSc1ccccc1-2 (stereo unspecified)	2	-25	-2	1	u
O=C(CC1(O)C(=O)Nc2ccccc21)c1ccccc1O (stereo unspecified)	0	-5	-6	11	-23
O=C(c1cccc(F)c1)N1CCC(c2c[nH]c3ccccc23)(c2c[nH]c3ccccc23)CC1	2	8	0	6	x
SMILES	D1 agonist	D3 ag	D1 potentiator	D1 antag	D3 antag
COc1c(C)cc(S(=O)(=O)NCCc2c(C)[nH]c3ccccc23)c(C)c1C	0	2	-6	-2	x
CCN(CC)c1ccc(N)cc1S(=O)(=O)Nc1ccccc1OC	1	8	-17	-32*	10
CCOc1ccc(C2N(c3ccc(Cl)cc3)C(=O)C3CCCN32)cc1OC (stereo unspecified)	2	-2	-4	-42*	-21
Cc1cc(O)c(C(=O)c2cnc3c(c2)COc2ccccc2-3)cc1Cl	0	16	-1	2	x
O=C(Nc1cccc2ccccc12)c1ccc([N+](=O)[O-])o1	-3	1	-8	-7	-16
CCOC(=O)C1=NN(C(=O)c2cccc(Br)c2)C(O)(C(C)(C)C)C1 (stereo unspecified)	51*	x	-10	-9	x
Oc1ccc(/C=N/N(c2ccccc2)c2ccccc2)cc1O	2	11	1	-38*	-2
N#CC1=C(N)NC(SCc2ccccc2)=C(C#N)C12CCCCC2	19	-21	-1	-36*	-17
Cc1ccc(/C=N/NC(=O)C(=O)N/N=C/c2ccc(C)o2)o1	-1	5	-2	-31*	27
CCCCC(CC)COS(=O)(=O)O (stereo unspecified)	x	4	x	x	x
Cc1ccc(C)c(Cn2c(SCC(=O)N(C)Cc3ccccc3)nc3ccccc32)c1	4	-6	-1	6	x
O=C(O)c1cccc(N2C(=O)c3cc([N+](=O)[O-])cc4cc([N+](=O)[O-])cc(c34)C2=O)c1	3	-25	8	7	-58*
COc1ccc(N2CCN(S(=O)(=O)CCNC(=O)Cc3ccc(OC)c(OC)c3)CC2)cc1	0	11	0	10	x
CCOc1ccc(S(=O)(=O)Nc2ccc(C(=O)N3CC(C)OC(C)C3)cc2)cc1 (stereo unspecified)	31*	-8	4	2	-8
COc1ccc(-n2c(COc3ccc4ccccc4c3)nnc2SCC(=O)NCc2ccco2)cc1	13	-10	-6	0	11
CCN(CC)CCn1c(NC(=O)c2ccc(C(F)(F)F)cc2)nc2ccccc21	2	-11	-5	-3	-54*
Cc1ccc(C2N3CC4(C)CN2CC(c2ccccc2)(C3)C4=O)cc1 (stereo unspecified)	1	1	-1	-7	x
COc1cc(CN(CCc2c(C)[nH]c3ccc(C)cc23)C(=S)NC(C)(C)C)cc(OC)c1OC	30*	1	-9	-25	21
Cc1ccc(C)c(S(=O)(=O)/N=C2\C=C(NS(=O)(=O)c3ccccc3)C(=O)c3ccccc32)c1	2	-5	-6	-17	u
CCc1ccc2oc(-c3cccc(NC(=O)c4ccc(-c5cccc([N+](=O)[O-])c5)o4)c3)nc2c1	1	11	-4	0	x
O=[N+]([O-])c1ccc(Sc2cccc3cccnc23)c([N+](=O)[O-])c1	2	-13	-1	x	-55*
COc1ccc(NC(=O)CN(C)C(=O)/C=C/c2cn(-c3ccccc3)nc2-c2ccc(C)cc2)cc1	3	-2	0	-8	-55*
COc1cc(C2C(C(C)=O)=C(O)C(=O)N2Cc2ccccc2)ccc1O (stereo unspecified)	2	12	-5	-32*	5
CC1(C(=O)Nc2nccs2)Cc2ccccc2C(=O)O1 (stereo unspecified)	3	0	2	-10	10
O=C(COC(=O)c1cc([N+](=O)[O-])ccc1Cl)NC1CCCC1	0	-6	-5	-2	2
Cc1ccc(Cl)cc1NC(=S)N/N=C/c1cccc2ccccc12	6	-20	15	38	-53*
C=C(C)C(=O)Nc1cccc(C2=NOC3(C2)C[C@@H](C(N)=O)N(C(=O)c2cc([N+](=O)[O-])cc([N+](=O)[O-])c2)C3)c1 (stereo partly specified)	1	1	-2	-16	1

Source: PubChem BioAssay
